Test results taken from PubChem BioAssay (NCATS).
Results filed as inconclusive are left out. Entries that show only a call come without a potency. Activity calls are given as the source filed them. The call rests on the fitted dose curve; in most records, active means well fitted inhibition curve with a large enough effect; inconclusive means small, poorly fitted or top-dose-only effect; inactive means flat fitted curve, though single readings scatter. Starred links: 1 amine or outer side, 2 acyl side, 3 side chain; linkers in the order of their positions; H or OH if unused. Positions of bridges follow the written chain, without caps; N, C: chain ends. Non-standard residues stand in square brackets, D forms with d. Residues, ends and D or L forms follow the SMILES beside them. ξ: configuration not given here. *: point of attachment. X3 = C[C@@H](Oc1ccc([C@H](N[*:1])C(=O)[*:2])cc1)[C@]1(/C=C\C(=O)[*:3])CO1; d(aIle) = CC[C@H](C)[C@@H](N)C(=O)O; X2 = CC(C)[C@@H](O)C(C)C(=O)*; ξNMeF = CNC(Cc1ccccc1)C(=O)O; ξT = CC(O)C(N)C(=O)O; ξS = NC(CO)C(=O)O

What follows are compounds tested on NAD(P)H diaphorase (Clostridium kluyveri) (assay: Diaphorse counterscreen qHTS: Assay Interference Panel against the NCATS CANVASS Library (AID 1347362)). Conditions: Diaphorase enzyme, resazurin to resorufin fluorescence; series mostly up to 57.5 µM.
Excerpt: Natural products and their derivatives continue to be wellsprings of nascent therapeutic potential. However, many laboratories have limited resources for biological evaluation, leaving their previously isolated or synthesized compounds largely or completely untested. To address this issue, the Canvass library of natural products was assembled (https://tripod.nih.gov/canvass), in collaboration with academic and industry researchers, for quantitative high-throughput screening (qHTS) across a diverse set of cell-based and biochemical assays. The pure (>85% purity by liquid chromatography/mass spectrometry [LC/MS]) Canvass library of 346 natural products were submitted by 45 academic laboratories and companies around the world. We collected pure natural products to circumvent deconvolution and structure elucidation due to time and resource limitations. The library was formatted into 1536-well plates and evaluated in 50 qHTS (in an 11-pnt concentration series) bioassays with broad scope of disease-relevant mechanisms. The resulting data set from 50 different assays was then systematically analyzed to identify overall trends and specific natural products with interesting biological activities. Reported herein are the results of each individual qHTS and their corresponding assay protocol. This assay determines potential interactions with a common fluorescent coupling enzyme, NAD(P)H-Diaphorase, to identify possible false positives in future assays. The assay measures the conversion of resazurin to fluorescent resorufin, to identify compounds that inhibit the activity of diaphorase. National Center for Advancing Translational Sciences (NCATS), Rockville, MD National Institute of Health (NIH), Bethesda, Maryland
Assay Interference counterscreen protocol 1. In a 1536 well, black solid bottom, medium binding plates (Corning 7494), 3 uL of diaphorase from Clostridium kluyveri in PBS + 0.01% Tween-20 was dispensed into columns 2 to 48, rows 1 to 32 using the Bioraptr dispenser. PBS-T solution was dispensed in column 1, rows 1 to 32 for control purposes. 2. Compounds were pin transferred (~23 nL volume) via Wako Pin-tool (Wako Automation, Richmond VA) equipped with a 1536 pin head. The assay plates were treated with compounds in a concentration series with a final concentration range of 0.2 nM to 128 uM. 3. PTC was used as a control (25 uM, n = 32, column 2, row 1-32) at a final concentration of 114.5 nM and was pin transferred via Wako Pin-tool equipped with a 1536 pin head. 4. The assay plates were incubated in the dark for 15 minutes at room temperature. 5. One microliter of 4x detection reagent (40 uM Resazurin + 40 uM NADH in PBS-T) was then added to the assay plates (column 1-48, rows 1-32) for a final assay volume of 4 uL. 6. The assay plates were further incubated in the dark for 5 minutes at room temperature. 7. Fluorescence signal was acquired via the ViewLux plate reader (PerkinElmer) using an excitation filter 525/20, emission filter 598/25; 1000 light energy, 2 second exposure, 2x binning settings.
Potency means the concentration at half of the fitted maximal effect.

How did the Potency turn out when CO[C@H]1C[C@H](O[C@H]2[C@@H](O)C[C@H](O[C@H]3CC[C@]4(C=O)[C@H]5CC[C@]6(C)C(C7=CC(=O)OC7)CC[C@]6(O)[C@@H]5CC[C@]4(O)C3)O[C@@H]2C)O[C@H](C)[C@H]1O[C@H]1C[C@@H](OC)[C@@H](O[C@@H]2O[C@H](CO)[C@@H](O)[C@H](O)[C@H]2O)[C@@H](C)O1 (stereo not given in full) was run?
The Potency was “inactive”.

How did the Potency turn out when CC[C@@H]1CN2CCC3(Nc4cccc(OC)c4C3=O)[C@@H]2C[C@@H]1/C(=C\OC)C(=O)OC (stereo not given in full) was run?
The Potency was “inactive”.

With CC[C@H](C)[C@H]1NC(=O)[C@@H](NC(=O)C(C)[C@H](O)C(C)C)[C@@H](C)OC(=O)C2COC(=O)CNC(=O)/C=C\[C@]3(CO3)[C@@H](C)Oc3ccc(cc3)[C@H](NC1=O)C(=O)N(C)C(Cc1ccccc1)C(=O)NC(C(C)O)C(=O)N2 (stereo not given in full) (X2-T[d(aIle)][X3][ξNMeF][ξT][ξS]; ester 1-C; linker 3-6 via G) as the compound, how does the Potency read?
The Potency was “inactive”.

For CO[C@H]([C@@H](C)[C@H]1O[C@]1(C)C[C@H](C)/C=C/C=C(\C)[C@H]1O[C@@H](CC(=O)O)CC[C@@H]1C)[C@@H](C)O, which Potency is on record?
The Potency was “inactive”.

For C/C=C1/CN2CC[C@@]34c5ccccc5N(C)[C@@H]3[C@@H]2C[C@@H]1[C@H]4C(=O)OC, which Potency is on record?
Its Potency is “inactive”.

With CO[C@H]1[C@H](O[C@H]2CC[C@]3(C=O)[C@H]4CC[C@]5(C)[C@@H](C6=CC(=O)OC6)CC[C@]5(O)[C@@H]4CC[C@]3(O)C2)O[C@H](C)[C@H](O)[C@@H]1OC as the compound, how does the Potency read?
Its Potency is “inactive”.

For COC1=C(C2=C(OC)C(=O)c3cc4c(c(O)c3C2=O)C(=O)O[C@H](C)C4)C(=O)c2c(cc3c(c2O)C(=O)O[C@H](C)C3)C1=O, which Potency is on record?
The Potency was 1450 nM (active).

C=CC(C)(C)[C@@]12C[C@H]3C(=O)N/C(=C/c4cnc[nH]4)C(=O)N3[C@@H]1Nc1ccccc12 was tested. Which Potency did it give?
The Potency was “inactive”.

Which Potency does the source give for C/C=C1/CN2C3CC1C1=CCC(=O)N4c5ccccc5[C@@]3(C[C@@H]2C2=C[C@H]3C5CC6N(CC[C@@]67c6ccccc6N(C2=O)[C@@H]37)C/C5=C/C)[C@H]14 (stereo not given in full) here?
The Potency was “inactive”.

Which Potency does the source give for C/C=C(\C)C(=O)O[C@@H]1[C@@H](O)[C@@H]2O[C@H]3[C@H](O[C@@H](CCCCC)CCCCCCC(=O)CCC(=O)OC[C@@H](O2)[C@H]1OC(=O)/C=C/c1ccccc1)O[C@H](C)[C@H](OC(C)=O)[C@@H]3O here?
The Potency was “inactive”.

For CC[C@]12C=CCN3CC[C@]4(C(=C(C(=O)OC)C1)Nc1ccccc14)[C@@H]32, which Potency is on record?
Its Potency is “inactive”.

For C[C@]12CC(O)C3[C@@H](CC[C@@H]4C[C@@H](O)CC[C@]34CO)[C@@]1(O)CC[C@@H]2C1=CC(=O)OC1 (stereo not given in full), which Potency is on record?
The Potency was “inactive”.

With CCC(=O)N[C@@H](C[C@H](C)C(Cl)(Cl)Cl)C(=O)N1C(=O)C=C(OC)[C@@H]1C[C@H](C)C(Cl)Cl as the compound, how does the Potency read?
The Potency was “inactive”.

How did the Potency turn out when CC[C@H]1CN2CCc3c([nH]c4cccc(OC)c34)[C@@H]2C[C@@H]1/C(=C\OC)C(=O)OC was run?
Its Potency is “inactive”.

For C[C@]12CC(O)C3[C@@H](CCC4C[C@@H](O)CC[C@@]43CO)[C@@]1(O)CC[C@@H]2C1=CC(=O)OC1 (stereo not given in full), which Potency is on record?
The Potency was “inactive”.

For C[C@]12CCC3[C@@H](CC[C@@H]4C[C@@H](O)CC[C@]34CO)[C@@]1(O)CC[C@@H]2C1=CC(=O)OC1 (stereo not given in full), which Potency is on record?
Its Potency is “inactive”.

With C=CC(C)(C)[C@@]12C[C@H]3C(=O)N/C(=C\c4cnc[nH]4)C(=O)N3[C@@H]1Nc1ccccc12 as the compound, how does the Potency read?
The Potency was “inactive”.

With O[C@H]1C=C[C@@]23CCN(Cc4cc5c(cc42)OCO5)[C@@H]3C1 as the compound, how does the Potency read?
The Potency was “inactive”.

C/C=C/[C@@H]1[C@H]2C[C@@H](C)CC[C@@H]2C(C)=C[C@H]1C(=O)c1c(O)c(-c2ccc(O)cc2)c[nH]c1=O was tested. Which Potency did it give?
Its Potency is “inactive”.

How did the Potency turn out when C1=C2CCCN[C@H]2C2CC1[C@H]1CCCCN1C2 (stereo not given in full) was run?
Its Potency is “inactive”.

CC[C@@H]1CN2CCc3c([nH]c4cccc(OC)c34)[C@@H]2C[C@@H]1/C(=C\OC)C(=O)OC was tested. Which Potency did it give?
The Potency was “inactive”.

With C=C[C@]12C=CCN3CC[C@@]4(c5ccccc5NC(=O)[C@@H]4C1)[C@@H]32 as the compound, how does the Potency read?
Its Potency is “inactive”.

With C/C=C1/CN2CC[C@]34C(=C(C(=O)OC)[C@H]1C[C@H]23)Nc1ccccc14 as the compound, how does the Potency read?
The Potency was “inactive”.

C=C[C@H]1CN2CCc3c([nH]c4cccc(OC)c34)[C@@H]2C[C@@H]1/C(=C\OC)C(=O)OC was tested. Which Potency did it give?
Its Potency is “inactive”.

With CCCC[C@@H]1CC[C@H]2CCCC(CCCO)N12 (stereo not given in full) as the compound, how does the Potency read?
Its Potency is “inactive”.

How did the Potency turn out when CCCC[C@@H](C)/C=C1/CN2CCC[C@H]2[C@@](C)(O)[C@@H]1O was run?
The Potency was “inactive”.

Which Potency does the source give for CCCCC1CC[C@H]2CCCC(CCC)N12 (stereo not given in full) here?
The Potency was “inactive”.

How did the Potency turn out when CO[C@@H](/C=C/CC/C=C/C(=O)O)[C@@H](O)[C@H](C)/C=C(\C)[C@H](O)[C@H](C)C(=O)CCCC1CC(=O)NC(=O)C1 was run?
Its Potency is “inactive”.

With c1ccc2nc3c(cc2c1)[nH]c1ccccc13 as the compound, how does the Potency read?
Its Potency is “inactive”.

C[N+](C)(C)CCc1c[nH]c2ccccc12 was tested. Which Potency did it give?
Its Potency is “inactive”.
